JMJD2C inh = inhibitors of GASC-1 histone demethylase, primary screen, biochemical, fluorescence, DELFIA europium; GST-JMJD2C(1-420) H3K9me3 demethylation; 330,000 compounds, 0.069% hits; inhibition, % at 2.35 µM; Lysine-specific demethylase 4C (Homo sapiens), Q9H3R0;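 active = more than half of a compound's replicate wells show inhibition beyond 50%, single wells judged on their own value; inconclusive = some, but no more than half, of replicates pass 50% inhibition; inactive = no replicate passes 50% inhibition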;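 also: signal counts dimethyl H3K9 product captured on neutravidin plate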
Target sequence (Q9H3R0 1-420 limits assumed): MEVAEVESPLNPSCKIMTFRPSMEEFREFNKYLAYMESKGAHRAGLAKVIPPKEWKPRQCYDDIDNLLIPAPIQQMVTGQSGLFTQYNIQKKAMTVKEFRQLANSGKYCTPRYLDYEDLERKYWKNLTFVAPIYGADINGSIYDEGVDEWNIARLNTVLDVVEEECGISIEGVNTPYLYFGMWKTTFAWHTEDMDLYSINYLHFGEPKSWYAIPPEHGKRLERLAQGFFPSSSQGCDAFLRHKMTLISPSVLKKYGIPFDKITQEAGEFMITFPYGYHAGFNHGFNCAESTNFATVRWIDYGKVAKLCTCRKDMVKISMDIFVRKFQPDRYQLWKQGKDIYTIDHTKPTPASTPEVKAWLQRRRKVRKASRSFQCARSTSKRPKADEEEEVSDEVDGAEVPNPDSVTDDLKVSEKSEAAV
PG9 Ab binder = binders of HIV-1 gp120 antibody PG9, primary screen, biochemical, TR-FRET; TR-FRET gp120-PG9 antibody binding; AID 624416, 2012; 360,000 compounds, 0.43% hits; inhibition, % at 6.7 µM; in the data active = inhibition above about 8.5%
KLK7 zymogen act = proKLK7 zymogen activators, primary screen, biochemical, fluorescence intensity; Kallikrein-7 (Homo sapiens), P49862; purified proKLK7, EDANS-DABCYL substrate fluorescence; 100% is mature enzyme control, 0% vehicle; activation, % at 7 µM; 370,000 compounds, 0.9% hits;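 active = activation above the mean of all tested compounds plus 3 SD, computed per campaign excluding outliers beyond control limits, cut at about 13% in these data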
Target sequence (P49862 whole entry, looked up): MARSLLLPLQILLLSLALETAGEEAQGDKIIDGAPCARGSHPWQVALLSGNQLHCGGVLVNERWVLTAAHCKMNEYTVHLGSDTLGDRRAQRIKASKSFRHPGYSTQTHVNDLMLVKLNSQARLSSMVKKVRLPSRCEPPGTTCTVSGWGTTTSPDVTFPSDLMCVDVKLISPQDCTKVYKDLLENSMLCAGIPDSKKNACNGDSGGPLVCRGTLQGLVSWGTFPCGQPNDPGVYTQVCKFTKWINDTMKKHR
Rev-erbA mod = modulators of Rev-erb alpha DNA binding, primary screen, biochemical, FITC-DNA, fluorescence polarization, uHTS | Nuclear receptor subfamily 1 group D member 1 (Homo sapiens), P20393 | Rev-erbα–FITC-DNA binding, 90 min | activity, % at 10 µM | 370,000 compounds, 0.79% hits | AID 1259318, 2017;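 active = activity above about 14%, limit read from the data; passing the limit was not always enough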
PP1 counter = PP1-alpha phosphatase inhibitors, primary screen, counter-screen for PP5 inhibitor project, biochemical, fluorescence, OMFP substrate, single point | Serine/threonine-protein phosphatase PP1-alpha catalytic subunit (Homo sapiens), P62136 | purified PP1alpha | 320,000 compounds, 0.9% hits | inhibition, % at 6.7 µM;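 active = inhibition above the mean inhibition of all tested compounds plus 3 SD, computed separately for each screening campaign, cut at about 15% in these data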
PP5 inh = PP5 phosphatase inhibitors, primary screen, biochemical, fluorescence | purified PP5c, OMFP substrate fluorescence | inhibition, % at 6.7 µM | 320,000 compounds, 0.18% hits;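 active = inhibition above the campaign's mean inhibition across all tested compounds plus 3 SD, cut at about 9.5% in these data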
proKLK7 act conf = proKLK7 zymogen activators, confirmation, biochemical, fluorescence intensity, triplicate; 3,200 compounds, 68% hits; purified proKLK7, EDANS-DABCYL substrate fluorescence; scaled: vehicle 0, mature enzyme 100; activation, % at 7 µM; shares compounds with KLK7 zymogen act;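 active = activation, as change over the incubation, above the mean of all tested compounds plus 3 SD, cut at about 13% in these data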
EDANS interfere = EDANS-DABCYL substrate optical interference, artefact control for kallikrein-7 zymogen activator project, biochemical, fluorescence intensity, high throughput; shares compounds with KLK7 zymogen act; no enzyme, 4 h; solvent 0%, active enzyme control 100%; activation, % at 7 µM; 3,200 compounds, 80% hits; AID 686952, 2013;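 active = activation above the all-compound mean plus 3 SD, ignoring values outside control-based bounds, cut at about 4.8% in these data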;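 also: value is the 4 h activation minus the activation read at time zero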
K7 EDANS ctr = EDANS fluorescence interference in dose response, no enzyme. shares compounds with KLK7 zymogen act. EDANS-DABCYL peptide fluorescence interference. EC50, µM. 250 compounds, 20% hits;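 active = compounds that raise the fluorescence signal in this interference counterscreen, with EC50 at or below 10 µM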;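 also: intact quenched peptide substrate alone read at 355 nm excitation and 520 nm emission; signal is fluorescence gain from T0 to T4 after four hours at room temperature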
Hits are given with their value; 0 = inactive; ? = inconclusive; - = no result shown. An excerpt weighted towards active compounds, which were near 2.8% of everything screened.

SMILES	JMJD2C inh	PG9 Ab binder	KLK7 zymogen act	Rev-erbA mod	PP1 counter	PP5 inh	proKLK7 act conf	EDANS interfere	others
CNS(=O)(=O)c1cc(S(=O)(=O)NC)c2cccc3c2c1NC3=O	0	0	21	0	0	0	21	21
COc1ccc(-c2[nH]nc3oc(=O)cc(C)c23)cc1	0	0	13	0	0	0	15	21
N#CCCN(C(=O)COC(=O)CCC(=O)c1ccc(F)cc1)c1ccccc1	0	0	0	0	0	0	-	-
O=C(O)CSc1nc2c(c(C(F)(F)F)n1)CCc1ccccc1-2	0	0	0	0	0	0	-	-
O=C(Cn1nnc(-c2ccncc2)n1)Nc1ccc(Cl)cc1	-	-	0	0	-	-	-	-
COc1c(C)c2c(c(O)c1C/C=C(\C)CCC(=O)OCCN1CCOCC1)C(=O)OC2	-	-	-	0	-	-	-	-
NC(=O)Cn1cc(/C=N/NC(=O)c2ccc(Cn3cc(Cl)cn3)o2)c(-c2ccccc2)n1	0	0	20	0	-	-	0	0
CCCCCC(=O)NC1CCCCN(Cc2cccc(Cl)c2)C1=O (centres undefined)	-	-	0	0	-	-	-	-
O=C(COC(=O)c1cccnc1Cl)Nc1ncc(Cl)cc1Cl	0	0	0	0	0	0	-	-
CCn1c2ccccc2c2cc(NC(=O)COC(=O)c3cc(F)ccc3C)ccc21	-	-	0	0	-	-	-	-
Nc1ccc(-c2nc3ccc(N)cc3[nH]2)cc1	0	0	87	0	0	0	69	75
CNc1cncc(-c2cnn(CC(C)C)c2)n1	-	0	33	0	-	-	72	64
O=C1CN(C(=O)N[C@@H](Cc2ccccc2)C(=O)N[C@@H](C(=O)O)c2ccccc2)c2ccccc2N1	0	0	0	0	0	0	-	-
Cc1cccc(-n2c(SCN3C(=O)c4ccccc4C3=O)nc3ccccc3c2=O)c1	-	0	0	0	-	-	-	-
C=CCOC(=O)N[C@@H](c1cccc(OC)c1)[C@@H](C)/C=C/CC(=O)O	-	-	0	0	-	-	-	-
N#CC1C(=O)NC(c2ccccc2)=CC1c1ccccc1 (centres undefined)	-	0	124	0	-	-	110	103
CCCc1cc(NCCCO)n2c(nc3ccccc32)c1C#N	0	0	17	0	0	0	0	0
CNc1cncc(-c2ccc(OCCCN(C)C)nc2)n1	-	0	51	0	-	-	59	72
CCc1ccc2nc(SCC(=O)Nc3nnc(C)s3)c(C)cc2c1	0	0	0	0	0	0	-	-
CCN(CC)c1ccc(C(NC(=O)C(C)C)c2ccc3cccnc3c2O)cc1 (centres undefined)	-	0	0	0	-	-	-	-
Cc1ccc(C)c(-c2nc3ccc(N)cc3[nH]2)c1	0	0	0	0	0	0	-	-
Cc1ccc2cc3cc(C(=O)NCCN4CCOCC4)oc3nc2c1	0	0	13	0	0	0	14	13
Cc1ccc(S(=O)(=O)NCCc2cn3nc(C)c(C)nc3n2)cc1C	0	0	58	0	0	0	41	49
Cc1ccc2cc3cc(C(=O)NCCCN4CCCC4=O)oc3nc2c1	0	0	17	0	0	0	0	7.5
Cc1cc(C)c2c(n1)nn1c(NCCCN(C)C)cc(C)nc21	0	0	72	0	0	0	46	48
SMILES	JMJD2C inh	PG9 Ab binder	KLK7 zymogen act	Rev-erbA mod	PP1 counter	PP5 inh	proKLK7 act conf	EDANS interfere	others
COc1ccc(S(=O)(=O)NCCc2cn3nc(C)c(C)nc3n2)cc1C	0	0	33	0	0	0	37	45
CCOc1ccc(-n2c(=O)c3c(C)c(C(=O)N(C)C)sc3n(CC(=O)Nc3ccccc3F)c2=O)cc1	0	0	0	0	0	0	-	-
CCOC(=O)C1=CCN(S(=O)(=O)c2ccc(Br)cc2)C1c1ccc(Br)cc1 (centres undefined)	-	0	0	0	-	-	-	-
CCCN1C(=O)c2ccccc2NC1c1ccc(C)cc1 (centres undefined)	0	0	14	0	0	0	0	7.3
O=C(O)CNS(=O)(=O)c1ccc2c3c(cccc13)C(=O)N2	0	0	60	0	-	-	73	73
CCn1c(/C=C/c2ccccc2)nc2ccccc21	0	0	0	0	0	0	-	-
COc1cccc(N(C)C(=O)[C@@H](C)[C@@H](O)c2ccc(C(C)=O)cc2)c1	-	-	0	0	-	-	-	-
O=C(O)c1ccc(/C=N/NC(=O)c2cc(-c3cccs3)nc3ccccc23)cc1	0	0	23	0	0	0	28	21	K7 EDANS ctr=0
CCCCc1nnn2c1C1c3cc(Br)ccc3CCN1C(=O)C2 (centres undefined)	-	0	0	0	-	-	-	-
COCCCNC(=S)N/N=C/c1ccc(N(C)C)cc1	0	0	26	0	0	0	41	41
Cc1c2c(n3c(nc4ccccc43)c1C#N)N(CCCN(C)C)CC2	0	0	63	0	0	0	0	7.4
O=C(Nc1ccc(-c2cn3ccsc3n2)cc1)c1ccc(F)c(S(=O)(=O)N2CCOCC2)c1	0	0	18	0	0	0	0	6.1
CCn1ncc(-c2ccnc3cc(C(=O)O)nn23)c1C	0	0	13	0	0	0	39	44
Cc1c(C)c2c(OCC(=O)Nc3ccc(CCO)cc3)cc3c(c2oc1=O)CCC(C)(C)O3	0	0	0	0	0	0	-	-
O=C(NC1CCCCN(Cc2cccc(Cl)c2)C1=O)c1ccccc1 (centres undefined)	-	-	0	0	-	-	-	-
O=C1c2ccccc2NC(c2ccccc2)N1CCCN1CCOCC1 (centres undefined)	0	0	15	0	0	0	0	10
CN1/C(=C\C=C2/SC(=S)N(CC(=O)O)C2=O)C(C)(C)c2ccccc21	0	0	0	0	0	0	-	-
COc1ccc(S[C@]2(C(=O)N3CCOCC3)CC(=O)N(C(=O)/C=C/c3ccccc3)[C@@H]2c2ccc(OC)cc2)cc1	-	-	0	0	-	-	-	-
Cc1oc2c(cc(NS(=O)(=O)c3ccc4c5c(cccc35)C(=O)N4)c3ccccc32)c1C(=O)OC(C)C	0	0	24	0	0	0	57	53
CCSc1nc2c(c(=O)[nH]1)C(c1ccc(C)cc1)C1=C(CCCC1=O)N2 (centres undefined)	0	0	17	0	0	0	0	0
COc1cc(OC)cc(C(=O)NCCOc2ccccc2)c1	0	0	0	0	0	0	-	-
Nc1[nH]c(C(=O)c2ccc(Br)cc2)c(-c2ccc(Cl)cc2)c1C(=O)NCCc1c[nH]c2ccccc12	-	0	0	0	-	-	-	-
O=C(Nc1ccc2ccccc2c1)NC1CCCCN(Cc2cccc(Cl)c2)C1=O (centres undefined)	-	-	0	0	-	-	-	-
CCCCCc1cccc2[nH]cc(-c3ccccc3)c12	-	-	0	0	-	-	-	-
